We go through 8 molecules from PubChem BioAssay (EPA / NIEHS).

“And” between values parts separate entries of the source, which are not always exact repeats. Equal entries are not always repeated. Records with an inconclusive call do not appear. The source made the active and inactive calls. The calls were made as follows, unless noted: active = hit-call score of the fitted dose curve at least 0.9, where 1 is the maximum; inactive = score below 0.9.

Test [1] has as its target Hepatocyte nuclear factor 4-alpha (Homo sapiens) (UniProt P41235). Briefly: ATG_HNF4a_TRANS: Attagene TRANS-FACTORIAL HepG2 Assay for human Hepatocyte Nuclear Factor 4 alpha (HNF4a) (AID 2282982; active = hit-call score of the fitted dose curve at least 0.9, where 1 is the maximum). Conditions: HepG2 HNF4a transactivation reporter, mRNA readout. In short, it runs like this:
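Gain-of-signal mRNA induction, relative to DMSO vehicle, was read after 24 h compound treatment of HepG2 cells bearing transfected GAL4-UAS reporters. Detection used RT-PCR, 6-FAM primer extension and capillary electrophoresis.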

Test [2] in a line: ATG_M_06_TRANS: Attagene TRANS-FACTORIAL HepG2 Assay for M06 Transcription Factor (Internal Marker) (AID 2282983; active = hit-call score of the fitted dose curve at least 0.9, where 1 is the maximum). To be noted: HepG2 Attagene TRANS M06 internal marker reporter. In short, it runs like this: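 Cells: HepG2, transient multi-reporter transfection. Exposure: 24 h. Detection: RT-PCR, 6-FAM labelling, HpaI digestion (2 h, 37 °C), capillary electrophoresis. Baseline: DMSO.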

For test [3], the target named is Nuclear receptor subfamily 4 group A member 2 (Homo sapiens) (UniProt P43354). Briefly: ATG_NURR1_TRANS: Attagene TRANS-FACTORIAL HepG2 Assay for human Nuclear Receptor Related Protein 1 (NURR1) (AID 2282985; active = hit-call score of the fitted dose curve at least 0.9, where 1 is the maximum). To be noted: HepG2 Attagene TRANS reporter, mRNA readout. In short, it runs like this: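 HepG2 / transient MRTU transfection / 24 h compound exposure / RT-PCR + CE fluorescence of reporter mRNA / gain-of-signal vs DMSO.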

Test [4] deals with Transcriptional activator Myb (Homo sapiens) (UniProt P10242). Briefly: ATG_Myb_CIS: Attagene CIS-FACTORIAL HepG2 Assay for human Myeloblastosis (Myb) Proto-Oncogene Transcription Factor (AID 2282986). To be noted: HepG2 Attagene CIS-FACTORIAL Myb reporter transcription; actives raise or lower the signal. In short, it runs like this:
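Endogenous transcription factor activity at a Myb-responsive cis element is reported in human liver HepG2 cells after 24 h chemical treatment. Reporter mRNA is detected by RT-PCR and capillary electrophoresis fluorescence, with DMSO as baseline.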

In test [5] the target is Nuclear respiratory factor 1 (Homo sapiens) (UniProt Q16656). Briefly: ATG_NRF1_CIS: Attagene CIS-FACTORIAL HepG2 Assay for human Nuclear Respiratory Factor 1 (NRF1) Orphan Gene (AID 2282987). Conditions: HepG2 NRF1 cis-element reporter, Attagene multiplex; actives raise or lower the signal. In short, it runs like this:
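Human hepatoma HepG2 cells carrying transfected promoter-regulated reporter units were incubated with test chemicals for 24 h. Reporter transcripts were measured by RT-PCR plus capillary electrophoresis, and endpoints derived by bidirectional fitting with DMSO as baseline.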

Test [6] deals with Myc proto-oncogene protein (Homo sapiens) (UniProt P01106). Kind of test: ATG_Myc_CIS: Attagene CIS-FACTORIAL HepG2 Assay for human Myelocytomatosis (Myc) Proto-Oncogene Transcription Factor (AID 2282990). Conditions: HepG2, Attagene cis-reporter transcription factor activity; actives raise or lower the signal. In short, it runs like this: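 Fluorescence intensity of reporter-specific cDNA fragments, separated by capillary electrophoresis, gives the signal. Transfected HepG2 cells carrying cis-promoter reporter constructs are incubated with compound for 24 h; DMSO serves as baseline.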

A short description of test [7]: ATG_NF_kB_CIS: Attagene CIS-FACTORIAL HepG2 Assay for human Nuclear Factor Kappa B (NF-kB) (AID 2282991). Conditions: HepG2 Attagene cis-factorial NF-kB reporter mRNA; actives raise or lower the signal. In short, it runs like this: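 Multiplexed cis-reporter assay in transiently transfected HepG2. 24 h treatment; RNA isolated, RT-PCR, labelled fragments resolved by CE. DMSO baseline.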

A short description of test [8]: ATG_NRF2_ARE_CIS: Attagene CIS-FACTORIAL HepG2 Assay for human Nuclear Factor Erythroid 2 Related Factor 2 (NFR2) response to Antioxidant Response Elements (ARE) (AID 2282992).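 As to AC50: reporter mRNA level measured by RT-PCR and capillary electrophoresis fluorescence.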 To be noted: HepG2 Attagene ARE/NRF2 reporter, transcription factor activity; actives raise or lower the signal. In short, it runs like this: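 HepG2 cells transiently transfected with multiplexed cis-regulated reporter transcription units measure endogenous transcription factor activity. Reporter mRNA at 24 h is quantified by RT-PCR, fluorescent labelling and capillary electrophoresis, with bidirectional fitting relative to DMSO.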

Test [9] can be described thus: ATG_Oct_MLP_CIS: Attagene CIS-FACTORIAL HepG2 Assay for human Octamer-Binding Transcription Factor (Oct) (AID 2282993). To be noted: HepG2 Attagene cis-factorial Oct reporter, mRNA; actives raise or lower the signal. In short, it runs like this:
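HepG2 cells transiently transfected with cis-promoter-driven multiplexed reporter transcription units, dosed for 24 h. Reporter mRNA quantified by RT-PCR, fluorescent labelling, HpaI digestion and capillary electrophoresis; bidirectional fits versus DMSO baseline.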

Test [10] concerns the target Cellular tumor antigen p53 (Homo sapiens) (UniProt P04637). Briefly: ATG_p53_CIS: Attagene CIS-FACTORIAL HepG2 Assay for human p53 Transcription Factor (AID 2282994). Conditions: HepG2 p53 cis-element reporter, Attagene mRNA; actives raise or lower the signal. In short, it runs like this:
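HepG2 cells transiently transfected with multiplexed cis-regulated reporter transcription units read endogenous TF activity. After 24 h compound exposure, reporter mRNA was quantified by RT-PCR, fluorescent labelling, HpaI digestion and capillary electrophoresis; bidirectional fits versus DMSO baseline.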

The nature of test [11]: BSK_3C_TissueFactor: BioMAP Diversity Plus: 3C Assay for Tissue Factor Biomarker Activity (AID 2282997). To be noted: BioMAP 3C HUVEC, tissue factor biomarker readout; actives raise or lower the signal. In short, it runs like this:
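Dosing of human umbilical vein endothelial cells preceded a 24 h incubation. Tissue Factor was then read by ELISA, with increases and decreases both scored relative to DMSO controls.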

Test [12] in a line: BSK_3C_uPAR: BioMAP Diversity Plus: 3C Assay for Urokinase-type plasminogen activator receptor (uPAR) Biomarker Activity (AID 2282998). Conditions: BioMAP 3C HUVEC, uPAR biomarker ELISA; actives raise or lower the signal. In short, it runs like this: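 Human umbilical vein endothelial primary cells were exposed to test chemical for 24 h. Cell-surface uPAR was then quantified by ELISA, and responses were fitted bidirectionally against DMSO as negative control and baseline.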

The target in test [13] is Estrogen-related receptor gamma (Homo sapiens) (UniProt P62508). Kind of test: ATG_ERRg_TRANS: Attagene TRANS-FACTORIAL HepG2 Assay for human Estrogen-Related Receptor gamma (ERRg) (AID 2282977; active = hit-call score of the fitted dose curve at least 0.9, where 1 is the maximum;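 also: hits increase reporter signal over DMSO so potencies reflect activators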). Conditions: HepG2 Attagene TRANS reporter, ERRg transactivation. In short, it runs like this:
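Transient HepG2 transfectants, 24 h compound exposure, GAL4-UAS reporter mRNA by RT-PCR/6-FAM labelling/capillary electrophoresis; positive direction vs DMSO.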

The target of test [14] is Glucocorticoid receptor (Homo sapiens) (UniProt P04150). Kind of test: ATG_GR_TRANS: Attagene TRANS-FACTORIAL HepG2 Assay for human Glucocorticoid Receptor (GR) (AID 2282978; active = hit-call score of the fitted dose curve at least 0.9, where 1 is the maximum;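 also: activators score as hits since higher reporter transcript over DMSO is fitted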). To be noted: HepG2 Attagene TRANS GR reporter, mRNA transcription. In short, it runs like this:
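Multiplexed TRANS reporter system, HepG2; 24 h exposure; RNA → oligo(dT) RT → reporter-specific PCR → 6-FAM primer extension → HpaI cut → CE fluorescence. Gain-of-signal vs DMSO.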

Test [15] addresses Oxysterols receptor LXR-alpha (Homo sapiens) (UniProt Q13133). Briefly: ATG_LXRa_TRANS: Attagene TRANS-FACTORIAL HepG2 Assay for human Liver X Receptor alpha (LXRa) (AID 2282980; active = hit-call score of the fitted dose curve at least 0.9, where 1 is the maximum). Conditions: HepG2 Attagene TRANS reporter, LXRa transactivation. In short, it runs like this: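 Chemical-induced reporter mRNA measured by RT-PCR with fluorescent labelling and capillary electrophoresis after 24 h dosing of transiently transfected HepG2 cells expressing exogenous NR-Gal4 chimeras; increases scored against DMSO baseline.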

Test [16] has as its target Oxysterols receptor LXR-beta (Homo sapiens) (UniProt P55055). Kind of test: ATG_LXRb_TRANS: Attagene TRANS-FACTORIAL HepG2 Assay for human Liver X Receptor beta (LXRb) (AID 2282981; active = hit-call score of the fitted dose curve at least 0.9, where 1 is the maximum). Conditions: HepG2 Attagene TRANS GAL4-LXRb reporter, mRNA. In short, it runs like this:
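Gain-of-signal mRNA reporter endpoint, DMSO as negative control. Transiently transfected HepG2 cells carrying the NR-Gal4 chimera and GAL4-UAS reporter units were treated 24 h; transcripts quantified by RT-PCR and capillary electrophoresis fluorescence.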

A short description of test [17]: ATG_M_32_TRANS: Attagene TRANS-FACTORIAL HepG2 Assay for M32 Transcription Factor (Internal Marker) (AID 2282984; active = hit-call score of the fitted dose curve at least 0.9, where 1 is the maximum;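 also: transcript level of a background control reporter unit measured by RT-PCR and capillary electrophoresis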). Conditions: HepG2 Attagene TRANS M32 internal marker reporter. In short, it runs like this: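 Capillary electrophoresis of 6-FAM-labelled reporter fragments gives the signal; data fitted for gain over DMSO negative control. Source: HepG2 cells bearing transient multiple reporter transcription units, 24 h exposure.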

Test [18] is described as follows: ATG_NFI_CIS: Attagene CIS-FACTORIAL HepG2 Assay for human Nuclear Factor I (NFI) (AID 2282989). Conditions: HepG2 cis-regulatory reporter, NFI response element transcription; actives raise or lower the signal. In short, it runs like this:
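HepG2 cells transiently transfected with cis-element-driven multiplexed reporter transcription units, dosed for 24 h. Reporter mRNA quantified by RT-PCR, fluorescent labelling, HpaI digestion and capillary electrophoresis; bidirectional fit versus DMSO baseline.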

Nuclear respiratory factor 1 (Homo sapiens), sequence (Q16656 whole entry, looked up): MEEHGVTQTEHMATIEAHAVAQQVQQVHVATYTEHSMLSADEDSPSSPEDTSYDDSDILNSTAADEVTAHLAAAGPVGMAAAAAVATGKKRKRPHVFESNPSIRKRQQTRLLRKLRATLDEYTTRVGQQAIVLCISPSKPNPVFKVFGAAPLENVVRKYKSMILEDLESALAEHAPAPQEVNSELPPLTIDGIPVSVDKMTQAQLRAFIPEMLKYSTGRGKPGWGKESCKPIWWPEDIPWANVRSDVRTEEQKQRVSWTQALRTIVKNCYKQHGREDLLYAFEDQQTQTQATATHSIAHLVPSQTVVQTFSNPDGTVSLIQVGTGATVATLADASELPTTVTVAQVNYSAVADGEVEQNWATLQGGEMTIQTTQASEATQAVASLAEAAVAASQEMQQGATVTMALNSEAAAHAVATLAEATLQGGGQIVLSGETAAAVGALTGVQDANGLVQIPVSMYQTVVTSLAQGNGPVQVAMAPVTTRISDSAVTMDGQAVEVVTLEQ
Oxysterols receptor LXR-beta (Homo sapiens), sequence (P55055 whole entry, looked up, the tested form may be a part): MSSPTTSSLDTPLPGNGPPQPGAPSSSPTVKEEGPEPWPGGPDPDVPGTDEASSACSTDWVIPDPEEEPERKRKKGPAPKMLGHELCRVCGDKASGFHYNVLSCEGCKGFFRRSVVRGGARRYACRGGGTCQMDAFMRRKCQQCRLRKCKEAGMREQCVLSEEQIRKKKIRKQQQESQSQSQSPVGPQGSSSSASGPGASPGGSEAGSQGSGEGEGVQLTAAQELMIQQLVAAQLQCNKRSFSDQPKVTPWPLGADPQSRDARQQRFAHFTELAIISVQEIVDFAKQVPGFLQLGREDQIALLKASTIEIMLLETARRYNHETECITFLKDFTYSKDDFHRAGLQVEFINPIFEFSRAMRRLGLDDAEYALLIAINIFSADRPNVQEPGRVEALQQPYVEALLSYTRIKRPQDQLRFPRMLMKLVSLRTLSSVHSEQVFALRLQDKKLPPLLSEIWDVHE
Glucocorticoid receptor (Homo sapiens), sequence (P04150 whole entry, looked up): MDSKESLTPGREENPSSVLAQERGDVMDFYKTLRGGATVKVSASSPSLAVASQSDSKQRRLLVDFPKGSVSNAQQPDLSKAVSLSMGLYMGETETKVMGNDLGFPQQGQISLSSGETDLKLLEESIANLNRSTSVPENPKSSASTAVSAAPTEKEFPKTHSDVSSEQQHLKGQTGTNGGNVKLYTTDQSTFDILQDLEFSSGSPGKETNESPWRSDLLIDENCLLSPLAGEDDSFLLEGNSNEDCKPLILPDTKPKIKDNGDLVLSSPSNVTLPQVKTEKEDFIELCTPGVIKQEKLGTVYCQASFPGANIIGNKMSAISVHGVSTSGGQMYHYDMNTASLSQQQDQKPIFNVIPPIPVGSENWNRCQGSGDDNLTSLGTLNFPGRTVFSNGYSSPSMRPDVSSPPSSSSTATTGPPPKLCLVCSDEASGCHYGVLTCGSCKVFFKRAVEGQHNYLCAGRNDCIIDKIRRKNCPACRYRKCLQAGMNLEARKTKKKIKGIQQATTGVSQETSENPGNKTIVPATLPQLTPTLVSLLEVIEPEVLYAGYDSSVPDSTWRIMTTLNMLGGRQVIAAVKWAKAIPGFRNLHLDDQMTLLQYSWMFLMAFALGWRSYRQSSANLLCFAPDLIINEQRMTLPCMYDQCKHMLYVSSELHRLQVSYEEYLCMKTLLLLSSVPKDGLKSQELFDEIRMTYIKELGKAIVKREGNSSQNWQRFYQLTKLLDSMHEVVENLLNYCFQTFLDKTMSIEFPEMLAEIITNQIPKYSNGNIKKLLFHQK
Myc proto-oncogene protein (Homo sapiens), sequence (P01106 whole entry, looked up, the tested form may be a part): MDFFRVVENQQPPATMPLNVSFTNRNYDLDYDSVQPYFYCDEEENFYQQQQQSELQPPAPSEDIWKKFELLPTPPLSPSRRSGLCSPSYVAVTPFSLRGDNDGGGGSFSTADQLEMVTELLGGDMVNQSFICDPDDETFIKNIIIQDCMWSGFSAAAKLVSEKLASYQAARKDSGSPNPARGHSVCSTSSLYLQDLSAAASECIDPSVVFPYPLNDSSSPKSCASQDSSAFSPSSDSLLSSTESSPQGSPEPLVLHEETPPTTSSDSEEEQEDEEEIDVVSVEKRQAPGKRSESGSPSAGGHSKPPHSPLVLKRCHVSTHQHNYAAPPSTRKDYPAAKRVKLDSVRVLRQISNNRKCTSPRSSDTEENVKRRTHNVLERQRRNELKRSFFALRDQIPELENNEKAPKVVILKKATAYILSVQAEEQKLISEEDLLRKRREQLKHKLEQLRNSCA
Oxysterols receptor LXR-alpha (Homo sapiens), sequence (Q13133 whole entry, looked up, the tested form may be a part): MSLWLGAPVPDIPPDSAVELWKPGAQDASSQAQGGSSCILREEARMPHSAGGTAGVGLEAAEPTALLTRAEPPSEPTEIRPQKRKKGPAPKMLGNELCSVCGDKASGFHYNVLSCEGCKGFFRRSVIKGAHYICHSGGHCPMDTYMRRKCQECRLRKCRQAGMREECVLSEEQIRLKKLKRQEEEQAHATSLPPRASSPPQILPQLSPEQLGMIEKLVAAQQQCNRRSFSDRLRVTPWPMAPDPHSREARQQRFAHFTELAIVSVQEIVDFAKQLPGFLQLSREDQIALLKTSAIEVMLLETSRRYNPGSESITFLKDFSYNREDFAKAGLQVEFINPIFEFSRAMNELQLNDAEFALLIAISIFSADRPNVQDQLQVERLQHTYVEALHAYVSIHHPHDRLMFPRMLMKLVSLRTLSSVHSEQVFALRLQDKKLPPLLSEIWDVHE
Nuclear receptor subfamily 4 group A member 2 (Homo sapiens), sequence (P43354 whole entry, looked up): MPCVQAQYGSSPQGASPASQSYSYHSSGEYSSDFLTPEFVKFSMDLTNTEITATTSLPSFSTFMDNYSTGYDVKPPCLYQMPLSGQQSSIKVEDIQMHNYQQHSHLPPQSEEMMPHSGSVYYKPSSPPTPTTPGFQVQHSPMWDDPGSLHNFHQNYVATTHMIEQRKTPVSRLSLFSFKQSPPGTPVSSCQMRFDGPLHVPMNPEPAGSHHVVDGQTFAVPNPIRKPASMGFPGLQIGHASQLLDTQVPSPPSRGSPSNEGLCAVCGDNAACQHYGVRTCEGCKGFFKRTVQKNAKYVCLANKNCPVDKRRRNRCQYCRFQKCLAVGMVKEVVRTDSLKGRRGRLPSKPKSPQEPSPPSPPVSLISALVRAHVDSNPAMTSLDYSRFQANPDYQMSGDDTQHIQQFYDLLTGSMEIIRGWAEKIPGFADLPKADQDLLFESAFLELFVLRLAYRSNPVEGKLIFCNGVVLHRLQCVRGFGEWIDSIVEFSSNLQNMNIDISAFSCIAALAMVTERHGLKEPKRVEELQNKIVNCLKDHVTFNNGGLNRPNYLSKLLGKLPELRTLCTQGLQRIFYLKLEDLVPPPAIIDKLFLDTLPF
Transcriptional activator Myb (Homo sapiens), sequence (P10242 whole entry, looked up): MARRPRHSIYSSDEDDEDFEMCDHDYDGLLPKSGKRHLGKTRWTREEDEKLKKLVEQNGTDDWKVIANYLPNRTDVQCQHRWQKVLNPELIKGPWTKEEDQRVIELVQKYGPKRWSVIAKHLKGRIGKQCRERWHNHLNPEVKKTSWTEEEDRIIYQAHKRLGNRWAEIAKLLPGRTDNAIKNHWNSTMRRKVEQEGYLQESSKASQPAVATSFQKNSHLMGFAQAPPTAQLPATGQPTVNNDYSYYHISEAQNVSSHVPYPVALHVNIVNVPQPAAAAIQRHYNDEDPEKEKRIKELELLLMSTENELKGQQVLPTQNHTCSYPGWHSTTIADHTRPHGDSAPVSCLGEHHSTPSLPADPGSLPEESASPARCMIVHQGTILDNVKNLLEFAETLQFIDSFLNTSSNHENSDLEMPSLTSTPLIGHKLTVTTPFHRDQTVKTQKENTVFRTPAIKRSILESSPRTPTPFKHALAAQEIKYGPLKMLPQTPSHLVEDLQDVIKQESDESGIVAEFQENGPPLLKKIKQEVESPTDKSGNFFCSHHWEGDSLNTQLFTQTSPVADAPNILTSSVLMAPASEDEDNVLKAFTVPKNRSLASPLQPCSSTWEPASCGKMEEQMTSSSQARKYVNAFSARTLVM
Hepatocyte nuclear factor 4-alpha (Homo sapiens), sequence (P41235 whole entry, looked up, the tested form may be a part): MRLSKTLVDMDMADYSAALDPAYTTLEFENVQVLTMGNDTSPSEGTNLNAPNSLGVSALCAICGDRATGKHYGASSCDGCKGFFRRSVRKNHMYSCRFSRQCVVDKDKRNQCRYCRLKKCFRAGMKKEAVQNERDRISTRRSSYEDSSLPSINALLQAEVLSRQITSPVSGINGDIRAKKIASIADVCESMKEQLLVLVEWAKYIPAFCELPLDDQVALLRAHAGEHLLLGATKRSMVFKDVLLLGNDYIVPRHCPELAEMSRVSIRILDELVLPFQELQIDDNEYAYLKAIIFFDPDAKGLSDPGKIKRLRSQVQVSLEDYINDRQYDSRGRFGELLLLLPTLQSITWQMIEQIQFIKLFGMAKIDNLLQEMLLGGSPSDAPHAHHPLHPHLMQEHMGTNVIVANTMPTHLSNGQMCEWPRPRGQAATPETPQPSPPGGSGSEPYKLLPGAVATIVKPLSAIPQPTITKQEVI
Estrogen-related receptor gamma (Homo sapiens), sequence (P62508 whole entry, looked up, the tested form may be a part): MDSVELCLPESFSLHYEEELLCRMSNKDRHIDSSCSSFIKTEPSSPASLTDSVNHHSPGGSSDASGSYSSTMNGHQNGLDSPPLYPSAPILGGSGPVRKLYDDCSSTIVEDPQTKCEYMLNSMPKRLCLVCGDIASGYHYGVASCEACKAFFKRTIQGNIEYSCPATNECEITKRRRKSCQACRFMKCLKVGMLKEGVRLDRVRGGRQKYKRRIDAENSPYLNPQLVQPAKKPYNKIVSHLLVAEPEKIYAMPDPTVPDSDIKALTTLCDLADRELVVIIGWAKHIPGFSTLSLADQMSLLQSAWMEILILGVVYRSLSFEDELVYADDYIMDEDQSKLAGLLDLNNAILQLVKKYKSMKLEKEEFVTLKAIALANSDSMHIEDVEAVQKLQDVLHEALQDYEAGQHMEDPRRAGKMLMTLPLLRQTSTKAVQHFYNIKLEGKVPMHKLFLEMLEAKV

As usually defined, the AC50 is the concentration at which the activity in the assay is half-maximal. With `O=C(O)COc1nc(Cl)c(Cl)cc1Cl`, the outcome in test [1], in [2], in test [3], in [4], in [5] and in test [6] was inactive. Moreover, the result in test [7], in test [9], in test [10], in test [11] and in test [12] was inactive. Also, in test [8], the AC50 was 19.1 µM (active).
For the molecule `CCNc1nc(Cl)nc(NCC)n1`, the outcome in test [13], in test [14], in [15], in test [16], in test [2] and in test [17] was inactive. In addition, the molecule was called inactive in test [4], in test [5], in [6], in test [8], in test [9] and in [10]. Also, the outcome in test [11] and in test [12] was inactive.
For `COP(N)(=O)SC` (stereo not drawn), the molecule was classed as inactive in [15], in test [1], in [2], in test [17], in test [3] and in test [4]. The call in [5], in test [6], in test [7], in test [8], in test [9] and in test [10] was inactive. The outcome in test [11] and in test [12] was inactive.
In the case of `C=CCC1=C(C)[C@@H](OC(=O)[C@@H]2[C@@H](C=C(C)C)C2(C)C)CC1=O`, the outcome in test [13], in [14], in [16], in test [1], in [2] and in [4] was inactive. The call in [5], in test [18], in test [6], in test [7] and in test [10] was inactive. Also, the AC50 in [8] is 2.64 µM (active); in test [9] it was 9.45 µM (active); in [11], 18.8 µM (active); in test [12], 36.6 µM (active).
For the molecule `CCOC(=O)CC(SP(=S)(OC)OC)C(=O)OCC` (stereo not drawn), the call in [14], in [15], in test [16], in test [1], in [2] and in [17] was inactive. In addition, the call in [3], in [4], in [5], in test [6], in [7] and in test [10] was inactive. Further, in test [11], the result was inactive. Also, the AC50 in test [8] was 25.1 µM (active) and 19.6 µM (active); in test [9] it was 133 µM (active) and 24 µM (active); in test [12] it was 5.14 µM (active).
Regarding `Fc1ccc(Oc2ccnc3cc(Cl)cc(Cl)c23)cc1`, the call in [14], in [15], in [16], in test [1], in [17] and in test [3] was inactive. Besides, the molecule was called inactive in test [4], in test [5], in test [18], in test [6], in test [9] and in test [10]. Also, the AC50 was 3.83 µM (active) in test [8], 34.7 µM (active) in test [11] and 31.2 µM (active) in [12].
Regarding `Cc1ccc(-c2c(Cl)nc(C#N)n2S(=O)(=O)N(C)C)cc1`, the result in [14], in test [15], in test [16], in test [2], in [4] and in test [5] was inactive. For the same molecule, the molecule was called inactive in test [6], in test [7] and in [10]. For the same molecule, the AC50 in test [8] was 6.65 µM (active); in test [9], 11.9 µM (active); in test [11], 27.3 µM (active); in [12], 23.9 µM (active).
Take `N#Cc1cc(Br)c(O)c(Br)c1`: the result in [13], in test [15], in test [16], in test [1], in test [4] and in [5] was inactive. Besides, the molecule was called inactive in test [6], in [7], in test [10] and in test [11]. In addition, the AC50 in test [18] is 10.8 µM (active); in test [8] it was 26.7 µM (active); in [9] it was 40.1 µM (active); in test [12] it was 32.5 µM (active).
